In the supplement of paper PMC11732987, “Enantioselective OTUD7B fragment discovery through chemoproteomics screening and high-throughput optimisation” (Communications Chemistry, 2025):

Experiments:
Test in all cases: log2 ratio of Biotin-Ahx-Ub-VS probe labelling (fragment/DMSO); higher = less target engagement (more negative = stronger competition), active = hit call of the paper (q ≤ 0.05, log2 ratio ≤ -1)
Details in all cases: compound concentration: 200 uM; treatment time: 3 h
[1] = molecular target: USP9X (UniProt Q93008)
Summary of the method: (§1)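 HEK293T lysate (495 µg per sample, in Tris/CHAPS/IGEPAL buffer with protease inhibitors) was treated in triplicate with fragment at 200 µM or with DMSO for 3 h. It was then treated with Biotin-Ahx-Ub-VS (0.5 µM final) for 1 h. Labelled DUBs were NeutrAvidin-enriched, digested with LysC and trypsin, and run by diaPASEF LC-MS/MS. Spectronaut label-free quantities were global-median-normalised. Values are average log2 ratios fragment/DMSO by unpaired t-test, using proteins with ≥2 unique peptides.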

[2] = molecular target: UniProt O00487
Summary of the method: as §1

[3] = molecular target: UniProt O00507
Summary of the method: as §1

[4] = molecular target: UniProt P51784
Summary of the method: as §1

[5] = molecular target: T1, UniProt Q5T2D3
T1 sequence (whole entry): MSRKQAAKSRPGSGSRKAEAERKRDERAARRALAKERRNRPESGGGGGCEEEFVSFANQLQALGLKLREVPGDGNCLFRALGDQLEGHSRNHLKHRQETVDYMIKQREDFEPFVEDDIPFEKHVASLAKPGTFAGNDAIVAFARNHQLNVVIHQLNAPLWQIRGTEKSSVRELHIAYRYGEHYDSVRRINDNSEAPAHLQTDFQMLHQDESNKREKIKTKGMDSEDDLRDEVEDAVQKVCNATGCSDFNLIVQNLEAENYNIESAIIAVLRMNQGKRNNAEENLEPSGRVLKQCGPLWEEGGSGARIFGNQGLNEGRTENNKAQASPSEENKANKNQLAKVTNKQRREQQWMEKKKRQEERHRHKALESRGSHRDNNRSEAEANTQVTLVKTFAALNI
Summary of the method: as §1

[6] = molecular target: T2, UniProt Q8TE49
T2 sequence (whole entry): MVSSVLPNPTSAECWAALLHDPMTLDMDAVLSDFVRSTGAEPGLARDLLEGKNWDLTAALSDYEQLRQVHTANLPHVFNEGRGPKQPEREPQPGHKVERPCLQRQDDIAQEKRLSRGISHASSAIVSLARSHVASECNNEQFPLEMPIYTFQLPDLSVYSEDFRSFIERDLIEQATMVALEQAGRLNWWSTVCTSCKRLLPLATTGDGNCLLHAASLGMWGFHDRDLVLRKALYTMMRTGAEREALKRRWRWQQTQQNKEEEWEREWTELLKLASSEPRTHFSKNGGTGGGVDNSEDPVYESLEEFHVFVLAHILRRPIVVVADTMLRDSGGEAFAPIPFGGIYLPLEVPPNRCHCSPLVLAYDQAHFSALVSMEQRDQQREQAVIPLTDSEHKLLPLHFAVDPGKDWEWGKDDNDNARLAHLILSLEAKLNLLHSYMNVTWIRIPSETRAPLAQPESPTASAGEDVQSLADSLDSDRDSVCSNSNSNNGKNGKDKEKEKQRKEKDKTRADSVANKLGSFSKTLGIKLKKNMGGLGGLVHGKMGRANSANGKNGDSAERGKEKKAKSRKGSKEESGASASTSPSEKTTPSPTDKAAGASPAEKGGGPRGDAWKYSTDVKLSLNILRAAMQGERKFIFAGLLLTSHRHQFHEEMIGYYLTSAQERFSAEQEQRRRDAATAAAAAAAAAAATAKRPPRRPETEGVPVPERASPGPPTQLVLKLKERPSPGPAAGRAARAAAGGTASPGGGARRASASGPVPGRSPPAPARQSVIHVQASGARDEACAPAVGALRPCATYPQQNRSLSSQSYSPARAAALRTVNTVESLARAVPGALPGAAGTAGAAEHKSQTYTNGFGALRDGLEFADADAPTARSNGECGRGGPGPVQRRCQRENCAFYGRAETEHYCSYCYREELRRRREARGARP
Summary of the method: as §1

[7] = molecular target: T3, UniProt Q9P2H5
T3 sequence (whole entry): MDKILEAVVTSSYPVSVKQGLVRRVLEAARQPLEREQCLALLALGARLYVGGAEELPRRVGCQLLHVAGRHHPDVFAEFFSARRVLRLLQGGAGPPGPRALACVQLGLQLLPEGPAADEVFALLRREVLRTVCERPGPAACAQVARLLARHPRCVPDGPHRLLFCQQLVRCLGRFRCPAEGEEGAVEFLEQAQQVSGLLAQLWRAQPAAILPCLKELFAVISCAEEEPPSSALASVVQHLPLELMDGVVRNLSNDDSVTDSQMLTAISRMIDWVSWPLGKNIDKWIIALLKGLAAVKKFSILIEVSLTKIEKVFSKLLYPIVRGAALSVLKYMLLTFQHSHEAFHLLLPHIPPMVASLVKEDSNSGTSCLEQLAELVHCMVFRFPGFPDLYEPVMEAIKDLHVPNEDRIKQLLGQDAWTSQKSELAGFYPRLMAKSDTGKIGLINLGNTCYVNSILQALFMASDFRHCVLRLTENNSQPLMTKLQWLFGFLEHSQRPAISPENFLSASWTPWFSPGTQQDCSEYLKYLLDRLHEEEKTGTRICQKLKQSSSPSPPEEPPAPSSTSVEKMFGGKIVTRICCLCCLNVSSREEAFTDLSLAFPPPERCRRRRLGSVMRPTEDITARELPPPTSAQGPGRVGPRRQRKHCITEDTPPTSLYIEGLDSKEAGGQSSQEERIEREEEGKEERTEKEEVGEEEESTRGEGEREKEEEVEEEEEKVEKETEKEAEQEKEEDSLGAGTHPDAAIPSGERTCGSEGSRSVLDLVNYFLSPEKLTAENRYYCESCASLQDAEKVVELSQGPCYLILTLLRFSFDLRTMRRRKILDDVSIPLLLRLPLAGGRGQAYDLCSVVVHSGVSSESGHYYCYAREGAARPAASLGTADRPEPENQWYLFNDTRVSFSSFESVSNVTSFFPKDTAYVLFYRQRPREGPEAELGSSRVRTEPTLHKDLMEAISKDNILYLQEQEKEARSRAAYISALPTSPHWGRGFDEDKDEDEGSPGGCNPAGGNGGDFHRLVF
Summary of the method: as §1

[8] = molecular target: T4, UniProt Q9UGI0
T4 sequence (whole entry): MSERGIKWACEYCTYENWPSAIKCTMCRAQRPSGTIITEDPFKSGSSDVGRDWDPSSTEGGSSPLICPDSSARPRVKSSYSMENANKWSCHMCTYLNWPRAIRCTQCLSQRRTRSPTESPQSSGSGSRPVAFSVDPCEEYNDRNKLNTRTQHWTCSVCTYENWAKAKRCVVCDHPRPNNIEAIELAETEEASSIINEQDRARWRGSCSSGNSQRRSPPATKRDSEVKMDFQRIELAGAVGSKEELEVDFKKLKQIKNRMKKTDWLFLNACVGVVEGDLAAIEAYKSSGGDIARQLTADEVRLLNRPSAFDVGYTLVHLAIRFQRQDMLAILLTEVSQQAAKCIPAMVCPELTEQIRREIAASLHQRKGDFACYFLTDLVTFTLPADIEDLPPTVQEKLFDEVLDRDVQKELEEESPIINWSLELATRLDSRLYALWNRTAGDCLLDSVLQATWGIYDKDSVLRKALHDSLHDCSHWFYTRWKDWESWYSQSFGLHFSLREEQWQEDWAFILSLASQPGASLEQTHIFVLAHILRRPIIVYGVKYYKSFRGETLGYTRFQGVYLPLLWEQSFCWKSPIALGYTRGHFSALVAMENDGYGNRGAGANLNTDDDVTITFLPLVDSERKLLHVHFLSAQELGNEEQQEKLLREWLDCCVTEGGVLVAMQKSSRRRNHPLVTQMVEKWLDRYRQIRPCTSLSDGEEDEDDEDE
Summary of the method: as §1

[9] = molecular target: T5, YOD1 (UniProt Q5VVQ6)
T5 sequence (whole entry): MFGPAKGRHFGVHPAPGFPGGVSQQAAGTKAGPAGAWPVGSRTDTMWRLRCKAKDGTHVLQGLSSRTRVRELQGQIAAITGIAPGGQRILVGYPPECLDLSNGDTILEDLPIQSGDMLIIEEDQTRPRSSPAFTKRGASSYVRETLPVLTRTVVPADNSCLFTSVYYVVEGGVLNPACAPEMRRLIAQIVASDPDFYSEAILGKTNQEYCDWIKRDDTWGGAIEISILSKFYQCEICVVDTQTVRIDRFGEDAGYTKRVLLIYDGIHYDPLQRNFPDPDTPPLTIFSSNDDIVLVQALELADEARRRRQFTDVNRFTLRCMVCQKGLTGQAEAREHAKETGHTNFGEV
Summary of the method: as §1

Measured: log2 ratio of Biotin-Ahx-Ub-VS probe labelling

Sequence of UniProt P51784 (P51784 whole entry): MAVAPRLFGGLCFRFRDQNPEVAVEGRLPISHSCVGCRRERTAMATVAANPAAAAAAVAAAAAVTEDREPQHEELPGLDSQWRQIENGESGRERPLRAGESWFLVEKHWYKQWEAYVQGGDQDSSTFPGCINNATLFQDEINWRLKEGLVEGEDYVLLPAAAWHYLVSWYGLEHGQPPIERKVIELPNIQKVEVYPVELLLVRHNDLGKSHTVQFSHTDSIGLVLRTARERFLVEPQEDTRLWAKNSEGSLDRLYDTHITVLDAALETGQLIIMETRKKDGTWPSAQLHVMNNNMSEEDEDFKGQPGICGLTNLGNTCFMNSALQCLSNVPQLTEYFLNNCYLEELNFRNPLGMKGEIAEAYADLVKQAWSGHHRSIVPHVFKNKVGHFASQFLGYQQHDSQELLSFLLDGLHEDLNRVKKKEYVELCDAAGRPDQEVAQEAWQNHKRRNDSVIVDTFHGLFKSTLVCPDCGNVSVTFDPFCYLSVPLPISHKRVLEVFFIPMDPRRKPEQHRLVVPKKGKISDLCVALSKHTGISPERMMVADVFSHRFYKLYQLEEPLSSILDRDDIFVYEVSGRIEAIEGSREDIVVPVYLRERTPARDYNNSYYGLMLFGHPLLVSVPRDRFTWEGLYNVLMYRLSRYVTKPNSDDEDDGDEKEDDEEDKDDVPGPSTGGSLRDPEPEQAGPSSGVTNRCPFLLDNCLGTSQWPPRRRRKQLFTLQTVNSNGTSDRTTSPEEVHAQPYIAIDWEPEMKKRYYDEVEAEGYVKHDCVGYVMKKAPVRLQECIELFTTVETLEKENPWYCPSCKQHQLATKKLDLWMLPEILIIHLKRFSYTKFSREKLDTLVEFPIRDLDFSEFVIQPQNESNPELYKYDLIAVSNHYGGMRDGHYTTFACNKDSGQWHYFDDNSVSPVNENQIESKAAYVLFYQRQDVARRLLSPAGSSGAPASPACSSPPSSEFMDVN
Sequence of UniProt O00507 (O00507 whole entry): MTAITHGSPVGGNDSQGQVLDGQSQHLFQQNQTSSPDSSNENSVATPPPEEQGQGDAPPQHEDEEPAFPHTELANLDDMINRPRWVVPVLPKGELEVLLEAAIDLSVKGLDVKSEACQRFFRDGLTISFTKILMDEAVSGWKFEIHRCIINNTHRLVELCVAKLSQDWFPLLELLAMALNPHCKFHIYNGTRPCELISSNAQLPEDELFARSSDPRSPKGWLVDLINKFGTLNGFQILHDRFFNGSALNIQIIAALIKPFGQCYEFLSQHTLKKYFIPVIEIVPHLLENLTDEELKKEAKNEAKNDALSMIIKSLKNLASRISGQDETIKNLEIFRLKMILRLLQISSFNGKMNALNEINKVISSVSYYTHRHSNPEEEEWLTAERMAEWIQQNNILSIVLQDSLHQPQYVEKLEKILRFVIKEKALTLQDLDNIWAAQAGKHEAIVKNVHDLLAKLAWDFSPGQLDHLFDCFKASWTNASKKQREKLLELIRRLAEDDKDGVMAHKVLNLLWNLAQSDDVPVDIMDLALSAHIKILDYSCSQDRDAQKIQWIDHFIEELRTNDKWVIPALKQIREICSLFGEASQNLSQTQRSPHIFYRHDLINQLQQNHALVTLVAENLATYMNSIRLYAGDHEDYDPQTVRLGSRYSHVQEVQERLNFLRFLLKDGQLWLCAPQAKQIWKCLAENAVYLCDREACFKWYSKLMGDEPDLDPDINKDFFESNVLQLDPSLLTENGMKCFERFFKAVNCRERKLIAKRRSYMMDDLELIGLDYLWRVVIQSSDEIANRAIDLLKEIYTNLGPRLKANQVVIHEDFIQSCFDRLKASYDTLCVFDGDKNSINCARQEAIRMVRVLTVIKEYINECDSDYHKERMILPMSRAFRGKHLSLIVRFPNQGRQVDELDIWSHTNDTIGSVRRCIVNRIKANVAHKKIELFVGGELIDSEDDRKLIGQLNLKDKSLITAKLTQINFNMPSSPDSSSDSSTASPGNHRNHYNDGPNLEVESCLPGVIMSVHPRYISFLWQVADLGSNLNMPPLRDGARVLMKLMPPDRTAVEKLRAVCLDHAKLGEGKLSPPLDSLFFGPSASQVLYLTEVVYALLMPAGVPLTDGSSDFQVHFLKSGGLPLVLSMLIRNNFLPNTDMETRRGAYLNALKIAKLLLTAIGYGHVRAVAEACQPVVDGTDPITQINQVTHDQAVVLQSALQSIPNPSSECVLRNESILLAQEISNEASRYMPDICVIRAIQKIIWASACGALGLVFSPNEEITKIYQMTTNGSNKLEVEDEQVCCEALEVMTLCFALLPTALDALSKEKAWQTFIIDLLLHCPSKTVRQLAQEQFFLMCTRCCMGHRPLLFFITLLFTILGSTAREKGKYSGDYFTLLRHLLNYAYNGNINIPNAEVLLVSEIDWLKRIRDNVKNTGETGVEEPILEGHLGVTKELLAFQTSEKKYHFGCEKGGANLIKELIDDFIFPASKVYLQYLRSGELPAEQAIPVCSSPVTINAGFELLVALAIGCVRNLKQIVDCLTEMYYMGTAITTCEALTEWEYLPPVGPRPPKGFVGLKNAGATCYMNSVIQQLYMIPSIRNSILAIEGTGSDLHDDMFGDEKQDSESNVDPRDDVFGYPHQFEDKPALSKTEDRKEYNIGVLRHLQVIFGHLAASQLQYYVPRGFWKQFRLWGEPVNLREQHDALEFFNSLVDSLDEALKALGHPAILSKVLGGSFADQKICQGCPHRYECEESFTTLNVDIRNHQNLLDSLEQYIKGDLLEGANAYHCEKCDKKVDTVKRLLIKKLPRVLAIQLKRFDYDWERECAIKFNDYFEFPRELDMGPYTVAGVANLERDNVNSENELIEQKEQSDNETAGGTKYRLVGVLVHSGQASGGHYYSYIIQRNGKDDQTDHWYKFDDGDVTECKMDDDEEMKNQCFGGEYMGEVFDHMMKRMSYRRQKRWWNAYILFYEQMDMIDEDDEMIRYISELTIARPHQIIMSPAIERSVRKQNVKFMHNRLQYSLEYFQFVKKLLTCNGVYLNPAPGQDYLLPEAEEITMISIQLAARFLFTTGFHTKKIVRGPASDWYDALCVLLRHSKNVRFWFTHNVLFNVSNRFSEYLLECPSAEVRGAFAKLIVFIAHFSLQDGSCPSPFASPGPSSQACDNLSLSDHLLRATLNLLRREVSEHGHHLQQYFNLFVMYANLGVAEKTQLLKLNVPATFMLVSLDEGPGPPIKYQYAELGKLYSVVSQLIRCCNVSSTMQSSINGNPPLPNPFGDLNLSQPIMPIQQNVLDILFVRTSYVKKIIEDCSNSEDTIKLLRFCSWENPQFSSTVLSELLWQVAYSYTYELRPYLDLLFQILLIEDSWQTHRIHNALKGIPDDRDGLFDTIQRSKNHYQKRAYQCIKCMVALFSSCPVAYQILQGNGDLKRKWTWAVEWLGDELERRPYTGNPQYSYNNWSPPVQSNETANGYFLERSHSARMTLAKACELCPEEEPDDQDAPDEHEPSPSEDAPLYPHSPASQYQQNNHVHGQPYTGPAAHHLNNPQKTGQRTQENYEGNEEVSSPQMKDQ
Sequence of UniProt O00487 (O00487 whole entry): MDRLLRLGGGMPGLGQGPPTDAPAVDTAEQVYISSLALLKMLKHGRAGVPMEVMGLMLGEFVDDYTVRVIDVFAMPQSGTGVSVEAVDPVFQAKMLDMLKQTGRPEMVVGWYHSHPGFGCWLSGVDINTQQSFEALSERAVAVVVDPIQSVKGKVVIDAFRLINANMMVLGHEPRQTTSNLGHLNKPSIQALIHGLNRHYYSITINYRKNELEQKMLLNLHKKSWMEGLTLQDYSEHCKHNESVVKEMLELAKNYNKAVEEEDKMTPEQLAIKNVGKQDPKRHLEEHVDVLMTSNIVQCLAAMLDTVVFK

O=C(CCl)Nc1cc(Cl)ccc1C(=O)O
inactive: [1] -0.165 | [2] -0.0135 | [3] 0.337 | [4] 0.177 | [5] -0.138 | [6] -0.2 | [7] -0.258 | [8] -0.128 | [9] 0.233
